Most compounds without a hit are left out; they make up all but 0.65% or so of the library.
NS1 function inh: blocks influenza NS1 protein function | Potency, µM (series often up to 46.1 µM) | 0.4% of 270,000 active | AID 2326; also: actives are rising curves; nearly all actives have a fitted effect of over 50% in size
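Recovery from NS1-induced slow growth read by OD600 in budding yeast switched to galactose assay medium (pH 6.0, -URA) at 1:100 dilution. Compound 23 nl per well; the matching strain lacking NS1 serves as control.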
AMA1-RON2 inh: AMA1-RON2 (P. falciparum) interaction inhibition. AlphaScreen AMA1-biotinylated RON2 peptide binding. Potency, µM (series often up to 58.2 µM), most hits filed as inhibitors. 0.2% of 360,000 active; active = well fitted inhibition curve with a large enough effect; inconclusive = small, poorly fitted or top-dose-only effect; inactive = no such curve, though single readings can be large or run the other way; also: nearly all actives have a fitted effect of over 45% in size
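AMA1 (3D7) with his tag at 25 nM final met compounds first, then biotinylated RON2 peptide at 25 nM; detection used donor plus acceptor beads, 10 µg/mL apiece, read by AlphaScreen after 30 min at room temperature.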
SARS PLpro yeast-1: SARS-CoV PLP inhibition in yeast; S. cerevisiae expressing SARS-CoV PLpro, growth rescue; Potency, µM (top dose mostly 32.9 µM), hits mostly activators; 0.19% of 330,000 active; AID 485353; also: nearly all actives have a fitted effect of over 55% in size
SARS PLpro yeast-2: Validates SARS-CoV PLpro inhibitor hits in yeast | shares compounds with SARS PLpro yeast-1 | calls only | yeast expressing SARS-CoV PLpro, growth phenotype rescue | 19% of 1,000 active; call rule not given here
Numbers stand for hits; . = inactive; ? = inconclusive; / = no result shown; + = active, no number; [ ] = remark or other dose. Unless noted, calls follow the shape of the full dose curve.

SMILES | NS1 function inh | AMA1-RON2 inh | SARS PLpro yeast-1 | SARS PLpro yeast-2
COc1ccc(/C=C2\CN(Cc3ccccc3)C/C(=C\c3ccc(OC)cc3OC)C2=O)c(OC)c1 | . | . | . | /
C[C@@H]1CN([C@@H](C)CO)C(=O)c2cc(NC(=O)CCC(F)(F)F)ccc2O[C@H]1CN(C)S(=O)(=O)c1ccc(Cl)cc1 | / | . | . | /
O=C(NNc1cccc([N+](=O)[O-])c1)/C(=C\c1cccnc1)NC(=O)c1ccccc1 | . | . | . | /
CC1=C(C(=O)OCc2ccccc2)C(/C=C/c2ccccc2)NC(=S)N1 (configuration not stated) | . | .[11.6 µM] | / | +
Cc1cc(C(=O)OCC(=O)N2CC(=O)Nc3ccccc32)c(C)n1-c1ccc(F)cc1 | . | . | 4µM | ?
CNC(=O)C[C@H]1C(=O)N(CCc2ccccc2)C[C@@H]1C | / | . | / | /
CCNc1ccccc(-c2ccc3ccccc3n2)c1=O | . | . | 11.2µM | .
CCCCOc1ccc(C(=O)NCC(=O)NCCOc2ccc(C)cc2)cc1 | / | . | .[6.58 µM] | /
Cc1ccc(Nc2cc(C)nc(N3CCOCC3)n2)cc1 | . | . | . | /
Cc1nn(-c2ccccc2)c2sc(-c3nnc(SCC(=O)O)o3)cc12 | . | . | . | /
CC(C)C(=O)Nc1cccc(C(=O)Nc2nnc(C(C)(C)C)s2)c1 | . | . | ? | .
CC(C)N(CCO)Cc1nc(C(c2ccccc2)c2ccccc2)no1 | . | . | . | /
Cc1cc(/C=C(\C#N)C(=O)NC2CCCCCC2)c(C)[nH]1 | . | .[2.32 µM] | 13µM | .
CCCn1c(/N=C/c2ccccc2O)nc2ccccc21 | . | . | . | /
COc1ccc(C)cc1S(=O)(=O)Nc1ccc(F)cc1 | . | . | ? | .
Cc1ccc(NC(=O)Cn2cccc2)c(C)c1 | . | . | . | /
CCOC(=O)N1CCN(c2ccc(C(F)(F)F)cn2)CC1 | . | . | . | /
Cc1csc(NC(=O)C2COc3ccccc3O2)n1 (configuration not stated) | . | . | . | /
O=C(NCc1ccc(Cl)c(Cl)c1)c1ccco1 | . | . | . | /
CC(=O)c1ccc(N(C(=O)Cn2nnc3ccccc32)C(C(=O)NCc2ccccc2)c2ccccn2)cc1 (configuration not stated) | . | . | 18µM | .
CC(C)C(C(=O)O)N1C(=O)/C(=C/c2cccn2C)SC1=S (configuration not stated) | . | . | . | /
Cc1cccc(C)c1NC(=O)CN(C)C(=O)c1ccccc1SCC(=O)N1CCCC1 | / | . | 14µM | .
C[C@@H]1CN([C@@H](C)CO)C(=O)CCCn2nncc2CO[C@H]1CN(C)C | / | . | / | /
COc1ccc(OC)c(S(=O)(=O)Nc2ccc(F)cc2)c1 | . | . | . | /
Cc1cc(=O)c2ccccc2n1Cc1ccccc1 | . | . | . | /
SMILES | NS1 function inh | AMA1-RON2 inh | SARS PLpro yeast-1 | SARS PLpro yeast-2
O=C(NCc1ccccc1)NC1CCS(=O)(=O)C1 (configuration not stated) | . | ? | . | /
CN(C(=O)COC(=O)Cc1ccc(Cl)cc1)C1CCCCC1 | / | . | ? | .
Cc1cnc(C(=O)OCC(=O)c2ccc(Cl)cc2)cn1 | . | . | . | /
COc1cccc(CN2CCN(CC(=O)NCCc3ccccc3)CC2)c1 | . | . | . | /
O=C(CCN1CCN(C(c2ccccc2)c2ccccc2)CC1)N/N=C/c1ccc(O)cc1O | . | . | 4.47µM | .
Cc1ccc2c(c1)c(=O)c(Br)c(C)n2Cc1ccccc1 | . | . | ? | .
CCOC(=O)C(C(=O)OCC)c1c([N+](=O)[O-])c(=O)n2c3c(cccc13)CCC2 | . | . | . | /
Cc1ccc2c(c1)C=CC(C#N)N2C(=O)Oc1ccccc1 (configuration not stated) | / | . | / | /
CCOC(=O)N1CCN(CC(O)COCc2ccccc2)CC1 (configuration not stated) | . | . | ? | .
COc1cc(CN2CCC(n3nccc3NC(=O)c3ccccc3OC)CC2)ccc1F | . | . | . | /
Cc1noc(/C=C/N(C)C)c1S(=O)(=O)N1CCCC(C(=O)NC2CCCCC2C)C1 (configuration not stated) | ? | . | . | /
COc1ccc(C2C(C#N)=C(N)Oc3cc(O)ccc32)cc1Cl (configuration not stated) | . | . | . | /
O=c1[nH]c2ccccc2c2cn(-c3ccccc3)nc12 | . | . | . | /
Cc1ccc(C(C(=O)NCc2ccccc2)N(Cc2cccs2)C(=O)c2ccc3c(c2)OCCO3)cc1 (configuration not stated) | . | . | ? | .
O=C(Nc1ccc(Cl)c(Cl)c1)N1N=CCC1c1ccccc1 (configuration not stated) | . | . | . | /
O=[N+]([O-])c1ccc(/C=N/N2CCN(c3ccncc3S(=O)(=O)N3CCCCC3)CC2)cc1 | . | . | 3.16µM | .
Cc1cccc(NC(=S)NCC2CCCO2)c1 (configuration not stated) | . | . | ? | .
CCN(CC)S(=O)(=O)c1ccc(N/N=C/c2cc(OC)c(OC)cc2OC)nc1 | . | . | . | /
Cc1noc(C)c1CSCC(=O)Nc1ccc(S(=O)(=O)C(F)F)cc1 | / | . | . | /
O=C(Oc1ccccc1)c1cc2ccccc2oc1=O | / | . | . | /
CCOc1ccc(NC(=O)CCCOc2cc(=O)n(C)c3ccccc23)cc1 | . | . | ? | +
Cc1ccc(NC(=O)Cn2cccc2)c(Br)c1 | . | . | 2.5µM | .
Cc1ccc(Cl)c(OCC(=O)Nc2ccccc2N2CCCCC2)c1 | / | . | / | /
COc1ccccc1/C=N/NC(=O)c1cccc(OC(F)(F)C(F)F)c1 | . | . | . | /
CC(C)Nc1nc(NC(C)C)nc(OCCOC(=O)c2ccccc2)n1 | . | . | ? | .
SMILES | NS1 function inh | AMA1-RON2 inh | SARS PLpro yeast-1 | SARS PLpro yeast-2
C=C1[C@@H](O)[C@H](CC(C)C)N(Cc2ccccc2Br)S1(=O)=O | / | . | / | /
CC(C)(CNC(=O)c1sc2cc(F)ccc2c1Cl)N1CCOCC1 | . | . | ? | .
COc1ccc(NCC(=O)N/N=C/c2c(C)nn(Cc3ccccc3)c2Cl)cc1 | ? | . | . | /
COc1ccc(NC(=S)NN2C(C)CCCC2C)cc1 (configuration not stated) | . | . | 13µM | +
CC1(C)CCC(=O)N2CC[C@H]3c4cc5ccccc5nc4C[C@@H]1[C@H]32 | / | . | / | /
O=C(NC1(C(=O)NC2CCCCC2)CCCCC1)c1ccccn1 | . | . | . | /
COc1cccc(/C=N/NC(=O)C(=O)Nc2ccccc2OC(F)(F)C(F)F)c1O | . | . | 3.5µM | .
CCOC(=O)c1nn(-c2ccc(Cl)cc2)c2nc(Nc3ccccc3)cc(=O)n12 | . | . | ? | .
Cn1ccc2c(N3CCOCC3)cc3c(c21)C1CCC3O1 (configuration not stated) | / | . | / | /
CCc1nnc(NC(=O)c2ccc(S(=O)(=O)N(CC(C)C)CC(C)C)cc2)o1 | . | . | ? | +
O=C(CN1CCN(c2ccccc2F)CC1)Nc1cccnc1Cl | / | . | . | /
COc1cc2cc(C(c3nnnn3C(C)(C)C)N3CCc4ccccc4C3)c(=O)[nH]c2cc1OC (configuration not stated) | . | . | . | /
CCOC(=O)c1sc(/S(C)=N\S(=O)(=O)c2cccc(Cl)c2)c2c1CCC=C2 (configuration not stated) | . | . | . | /
CNc1ccc(C(=O)OCC(=O)NCc2ccc3c(c2)OCO3)cc1[N+](=O)[O-] | / | . | . | /

From PubChem
